For two compounds, growth rating (0-3) results are on record in PubChem BioAssay AID504456 (NMMLSC, 2011).

A short description of this assay: wild-type yeast growth inhibition sparing TORC1 bypass cells, mechanism study for yeast TOR pathway GFP screen, BY4741 wild type, TORC1 bypass strain (AID 504456). The settings on record: S. cerevisiae BY4741 spot growth rating, 48-72 h, at 30 µM.
Where [1] appears, read: TORC1 bypass strain growth rating.

The list shows a part of the results. The source made the active and inactive calls.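 How the source made its calls: active means growth rating at most 1 for wild type yeast while the TORC1 bypass strain still grows fully, rated 3; inactive means the rest.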

`Cc1ccc(-c2nn(C(C)(C)C)c3ncnc(N)c23)cc1`: the growth rating (0-3) is 3 under setting [1] and 3 (inactive) (stronger effect = lower value).
Consider `CN(C)CCCNc1nc(N)c([N+](=O)[O-])c(Nc2cccc(F)c2)n1`, for which the growth rating (0-3) is, setting by setting: under setting [1], 3; (stronger effect = lower value) 3 (inactive).
